Tau fluor counter – Counterscreen qHTS for Inhibitors of Tau Fibril Formation, Fluorescence Polarization; tau K18 P301L Alexa594 fluorescence, heparin fibrillization; Potency, µM (titrated, usually from 57.7 µM), for the others: at the top dose activity change, negative = decrease; 280,000 tested, 0.93% active; also: potency is read from the fitted curve at half-maximal effect; nearly all actives have a fitted effect of over 55% in size
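Human K18 P301L tau (15 uM unlabeled plus 0.24 uM Alexa 594-labeled, final) in 100 mM sodium acetate pH 7 was mixed with compound and 20 uM heparin and incubated 6 hr at 37 C.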
Tau FP inhib – qHTS for Inhibitors of Tau Fibril Formation, Fluorescence Polarization; Potency, µM (titrated, usually from 57.7 µM), for inactives: at the top dose activity, negative = inhibition, hits mostly inhibitors; K18 P301L tau heparin fibrillization, Alexa594 FP, 6 h; 280,000 tested, 0.39% active; also: potency is read from the fitted curve at half-maximal effect; nearly all actives have a fitted effect of over 55% in size
Target sequence (P10636 561-689 P618L limits assumed): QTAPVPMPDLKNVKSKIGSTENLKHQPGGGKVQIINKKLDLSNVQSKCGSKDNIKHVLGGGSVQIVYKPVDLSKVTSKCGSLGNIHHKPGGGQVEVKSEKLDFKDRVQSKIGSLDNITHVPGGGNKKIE
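Human K18 P301L fragment (15 uM unlabeled plus 0.24 uM Alexa 594-labeled) in 100 mM sodium acetate pH 7 with compound, aggregation induced by 20 uM heparin for 6 hr at 37 C. ThT (30 uM) added for 1 hr, then Alexa 594 FP read.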
Sfp PPTase inh – qHTS Assay for Inhibitors of Bacillus subtilis Sfp phosphopantetheinyl transferase (PPTase); 310,000 tested, 3.5% active; Biochemical Sfp PPTase activity, qHTS; 4'-phosphopantetheinyl transferase ffp (Bacillus subtilis), Q9F4F7; Potency, µM, for the others: largest response in the series, negative = inhibition, most hits filed as inhibitors; AID 1490, 2009;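 also: the enzyme is Sfp with the accession as filed and its product quenches rhodamine fluorescence; potency is read from the fitted curve at half-maximal effect; 0% = enzyme reaction without inhibitor and -100% = no enzyme wells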
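Step 1, compound plus 15 nM Sfp-PPTase, 15 min, room temperature. Step 2, add rhodamine-CoA (5 uM) and BHQ-2-YbbR (12.5 uM). Step 3, read 525/598 nm fluorescence at 0 and 30 min.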
Tau fibril ThT – qHTS for Inhibitors of Tau Fibril Formation, Thioflavin T Binding | 270,000 tested, 2.1% active | Microtubule-associated protein tau (Homo sapiens), P10636 | recombinant tau K18 P301L, heparin-induced fibrillization, ThT fluorescence | Potency, µM (highest dose often 57.4 µM), without a hit: top-dose activity, negative = inhibition, hits mostly inhibitors; also: potency is read from the fitted curve at half-maximal effect; nearly all actives have a fitted effect of over 55% in size
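Fibril formation assay: tau K18 P301L at 15 uM with trace Alexa 594 label, heparin inducer 20 uM, pH 7 sodium acetate buffer, 37 C for 6 hr; endpoint ThT signal.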
FBPA coupling cs – qHTS Assay for Inhibitors of Fructose-1,6-bisphosphate Aldolase from Giardia Lamblia: Coupling assay counterscreen; AID 2472, 2010; coupling enzyme system counterscreen, AmpLite Red fluorescence; 290,000 tested, 0.67% active; activity change, negative = inhibition, % at 58.2 µM, hits read low; in the data active = activity change below about -30%
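Counterscreen of the coupled detection system alone, without aldolase: glyceraldehyde-3-phosphate coupling enzymes plus AmpLite Red readout. Compounds at 57.5 uM final, 10 min RT preincubation, 20 min RT reaction, fluorescence 525/598 nm.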
* marks the source's active call; other numbers are inactive results; [ ] = remark or other dose. Shown are actives, neighbours in structure and some others; about 5.2% of the full set was active somewhere. Unless noted, calls follow the shape of the dose curve; as a rule, active = well fitted curve in the direction sought with a large enough effect; inconclusive = small, poorly fitted or top-dose-only effect, or another doubt; inactive = no such curve, though single readings can be large; an effect the other way counts as inactive or inconclusive. Unless noted, % is scaled to controls: 0 for no effect and ±100 for the full control effect.

`BrC(/C=N/Nc1nc(N2CCOCC2)nc(N2CCOCC2)n1)=C/c1ccccc1` gave Tau fluor counter -12.4%, Tau FP inhib -1.0%, Sfp PPTase inh 79.4µM*, Tau fibril ThT inconclusive and FBPA coupling cs 0.5.
For CCOC(=O)/C(C#N)=C1/C=Cc2ccccc2N1CC the results were Tau fluor counter 5.4%, Tau FP inhib 4.8%, Sfp PPTase inh 11.3%, Tau fibril ThT -12.9% and FBPA coupling cs -2.3.
Cc1ccc(C(=O)NC(=S)Nn2cnnc2)cc1 was read as Tau fluor counter -3.0%, Tau FP inhib -10.2%, Sfp PPTase inh 28.2µM*, Tau fibril ThT -0.7% and FBPA coupling cs 0.5.
For O=C(CN1C(=O)C(c2ccc(F)cc2)=NC12CCCCCC2)Nc1ccc(F)c(Cl)c1 the results were Tau fluor counter -28.7%, Tau FP inhib inconclusive and Tau fibril ThT 8.4%.
Screening CCC(=O)NC1=C(NC(C)c2ccccc2)C(=O)c2ccccc2C1=O (centres undefined) returned Tau fluor counter -11.2%, Tau FP inhib 1.9%, Sfp PPTase inh -17.4%, Tau fibril ThT inconclusive and FBPA coupling cs -46.2*.
COc1ccc(NC(=O)Nc2cnccn2)c(OC)c1 was read as Sfp PPTase inh -1.2%.
Cc1ccc(NC2=C/C(=N/S(=O)(=O)c3cccs3)c3ccccc3C2=O)cc1C was read as Tau fluor counter -16.5%, Tau FP inhib 5.1%, Sfp PPTase inh 17.5%, Tau fibril ThT -6.1% and FBPA coupling cs -25.9.
`Cn1ccnc1Sc1ccccc1[N+](=O)[O-]` gave Tau fluor counter -8.2%, Tau FP inhib -12.5%, Sfp PPTase inh -7.7%, Tau fibril ThT -1.2% and FBPA coupling cs -1.2.
COc1ccc(Cl)cc1NC(=S)N1CCCCCC1 was read as Sfp PPTase inh 8.4% and FBPA coupling cs 0.7.
COc1ccc(-c2nn(C)c3sc(C(=O)NCc4ccco4)cc23)cc1OC was read as Tau fluor counter 9.1%, Tau FP inhib 7.4%, Sfp PPTase inh -19.3%, Tau fibril ThT 12.7% and FBPA coupling cs -0.2.
Screening Cc1ccc(O)c(-c2n[nH]c3c2C(c2ccc(F)cc2)N(Cc2ccco2)C3=O)c1 (centres undefined) returned Tau fluor counter 14.1µM*[quencher], Tau FP inhib 4.0% and Tau fibril ThT inconclusive.
C=C(C)COc1ccc(-c2[nH]ncc2-c2ccc(OC)cc2)c(O)c1 was read as Tau fluor counter 11.2µM*[quencher], Tau FP inhib inconclusive, Sfp PPTase inh 1.1%, Tau fibril ThT -14.9% and FBPA coupling cs -3.1.
Screening CCC1(C)Cc2c(sc3[nH]c(=S)[nH]c(=S)c23)CO1 (centres undefined) returned Sfp PPTase inh 10.6% and FBPA coupling cs 1.8.
`COc1cccc(C(=O)Nc2ccc(NC(=O)C3C4C=CC(C4)C3C(=O)O)cc2)c1` (centres undefined) gave Sfp PPTase inh -22.9%.
`CCn1c(C(=O)N2CCC(C(=O)N3CCN(c4cc(C)ccc4C)CC3)CC2)cc2sccc21` gave Tau fluor counter -12.4%, Tau FP inhib 2.3% and Tau fibril ThT inconclusive.
COc1ccccc1NC(=O)CSC(N)=O was read as Tau fluor counter -20.2%, Tau FP inhib inconclusive, Sfp PPTase inh 44.7µM*, Tau fibril ThT 31.6µM* and FBPA coupling cs 1.9.
Screening CN(Cc1cccs1)c1ncnc2sccc12 returned Tau fluor counter -19.1%, Tau FP inhib -3.4%, Sfp PPTase inh 79.4µM*, Tau fibril ThT -17.3% and FBPA coupling cs -2.6.
`Cn1c2c(c(=O)n(C)c1=O)C(c1ccccc1C(F)(F)F)CC(=O)N2` (centres undefined) gave Tau fluor counter -4.6%, Tau FP inhib -4.3% and Tau fibril ThT -6.3%.
Screening Cc1cccc(NC(=S)N/N=C/C(C)c2ccccc2)c1C (centres undefined) returned Tau fluor counter -11.6%, Tau FP inhib -1.6%, Sfp PPTase inh 79.4µM*, Tau fibril ThT inconclusive and FBPA coupling cs -1.5.
For COC(=O)c1c(-c2ccco2)csc1NC(=O)C1CC=CCC1C(=O)O (centres undefined) the results were Tau fluor counter -6.7%, Tau FP inhib -4.3%, Sfp PPTase inh 12.6µM*, Tau fibril ThT -4.1% and FBPA coupling cs -14.6.
COc1ccc(-c2oc(NC(=O)CSc3ncn[nH]3)c(C#N)c2-c2ccc(OC)cc2)cc1 was read as Tau fluor counter 14.1µM*[quencher], Tau FP inhib 0.4%, Sfp PPTase inh 8.6%, Tau fibril ThT inconclusive and FBPA coupling cs 9.5.
`Cc1cc(C)cc(NC(=O)C2CCN(c3nccs3)CC2)c1` gave Tau fluor counter -13.5%, Tau FP inhib 4.7%, Sfp PPTase inh 89.1µM*, Tau fibril ThT -3.7% and FBPA coupling cs 1.5.
O=C(NCCc1c[nH]c2ccccc12)c1cc2sccc2n1Cc1ccccc1 was read as Tau fluor counter 8.91µM*[quencher], Tau FP inhib -7.4%, Sfp PPTase inh 9.0%, Tau fibril ThT -18.1% and FBPA coupling cs -3.8.
Screening CCOC(=O)C1=C(C)N(C)C(=O)NC1c1c(C)nn(-c2ccc(C)cc2)c1Cl (centres undefined) returned Tau fluor counter -8.2%, Tau FP inhib 6.0%, Sfp PPTase inh -9.1%, Tau fibril ThT -15.1% and FBPA coupling cs 2.0.
For CCCCc1ccc(NC(=O)COc2cccc3c(=O)n(C)ccc23)cc1 the results were Tau fluor counter -15.1%, Tau FP inhib -13.9% and Tau fibril ThT -16.3%.
Screening Cc1cccc(-n2c(CCc3ccccc3)nnc2SCC(=O)c2ccccc2)c1 returned Tau fluor counter -15.3%, Tau FP inhib -8.5%, Sfp PPTase inh 50.1µM*, Tau fibril ThT inconclusive and FBPA coupling cs -1.1.
O=[N+]([O-])c1c(NCc2ccco2)ccc2nonc12 was read as Tau fluor counter -0.4%, Tau FP inhib 12.7%, Sfp PPTase inh 0.1%, Tau fibril ThT -13.2% and FBPA coupling cs -1.2.
Screening CCNC(=S)Nc1c(C)n(C)n(-c2ccccc2)c1=O returned Tau fluor counter -8.3%, Tau FP inhib 2.7%, Sfp PPTase inh -0.7%, Tau fibril ThT -8.0% and FBPA coupling cs 1.4.
Screening CCc1nnc(NC(=O)C2CC(=O)N(c3ccc(C)cc3)C2)s1 (centres undefined) returned Tau fluor counter -7.2%, Tau FP inhib 5.5%, Sfp PPTase inh 50.1µM*, Tau fibril ThT -14.9% and FBPA coupling cs 0.8.

Compound activity deposited in PubChem BioAssay by National Center for Advancing Translational Sciences (NCATS).
